Assay outcomes deposited in PubChem by Broad Institute.
IDE exosite inh: exo-site inhibitors of human insulin-degrading enzyme. P14735. purified IDE, FL-6b probe fluorescence polarization; hits give low values. z-score at 20 µM. 6.3% of 17,000 active. AID 1259349;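 active means z-score of -3 or lower, meaning strong loss of probe binding signal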;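 further: His-tagged human IDE residues 42-1019 made in E. coli with 30 nM FL-6b probe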
Hits are given with their value. The sample as a whole holds a higher share of hits than the screen did.

How did N#Cc1cccc(-c2ccc([C@H]3[C@@H](CO)N4CCCCN(C(=O)Nc5cccc(F)c5)C[C@@H]34)cc2)c1 do in these assays?
IDE exosite inh: inactive

Results for CCC(=O)N1CC(=O)N2[C@H](CO)[C@H](c3ccc(C#CCc4ccccc4)cc3)[C@H]2C1 ?
IDE exosite inh: -3.56

Results for CN(C)C(=O)c1ccc(-c2ccc(C3[C@@H]4CN(C(=O)c5ccccn5)C[C@H]3N4)cc2)cc1 (some centres undefined) ?
IDE exosite inh: inactive

Results for CCC(=O)N1CC(=O)N2[C@H](CO)[C@@H](c3ccc(C#CC(C)C)cc3)[C@@H]2C1 ?
IDE exosite inh: inactive

Results for Cc1ccc(-c2ccc([C@H]3[C@H]4CN(C(=O)c5ccncc5)CC(=O)N4[C@H]3CO)cc2)cc1 ?
IDE exosite inh: inactive

How did O=C(C[C@H]1C[C@H]2c3cc(NC(=O)Nc4ccccc4)ccc3O[C@H]2[C@@H](CO)O1)NCc1ccccc1 do in these assays?
IDE exosite inh: inactive

How did CCS(=O)(=O)N1CCCCN2[C@H](C1)[C@@H](c1ccc(C#Cc3ccccc3OC)cc1)[C@@H]2CO do in these assays?
IDE exosite inh: -9.5

Results for COc1ccccc1-c1ccc([C@H]2[C@@H](CO)N3CCCCN(S(=O)(=O)c4cn(C)cn4)C[C@@H]23)cc1 ?
IDE exosite inh: inactive

What do the screens show for `CC(C)NC(=O)N1CCCCN2[C@@H](CO)[C@H](c3ccc(C#C[C@@H](C)O)cc3)[C@@H]2C1`?
IDE exosite inh: inactive

What do the screens show for `O=C(C1CCOCC1)N1CC(=O)N2[C@H](C1)[C@H](c1ccc(-c3ccccc3F)cc1)[C@@H]2CO`?
IDE exosite inh: inactive

Results for CO[C@H](CN(C)C(=O)c1ccccc1F)[C@@H](C)CN([C@@H](C)CO)S(=O)(=O)c1ccc(F)cc1 ?
IDE exosite inh: inactive

How did O=C(C1CCOCC1)N1CC(=O)N2[C@H](C1)[C@@H](c1ccc(-c3ccccc3F)cc1)[C@@H]2CO do in these assays?
IDE exosite inh: -8.97

How did CC(=O)N(C)C[C@H]1[C@H](c2ccc(-c3ccccc3F)cc2)[C@@H](CO)N1C(C)=O do in these assays?
IDE exosite inh: inactive

Results for C/C=C/c1ccc(C2[C@@H]3CN(C(=O)NC4CCCCC4)C[C@H]2N3)cc1 (some centres undefined) ?
IDE exosite inh: inactive

How did COc1ccc2c3c(n(C)c2c1)[C@H](CO)N(Cc1ccccc1F)CC31CCN(C(=O)C2CCOCC2)CC1 do in these assays?
IDE exosite inh: inactive

Results for O=C(C1CCOCC1)N1CC(=O)N2[C@H](CO)[C@H](c3ccc(-c4ccccc4F)cc3)[C@@H]2C1 ?
IDE exosite inh: inactive

What do the screens show for `CCCC#Cc1ccc([C@H]2[C@@H](CO)N(C(C)=O)[C@@H]2CNC(=O)C2CCC2)cc1`?
IDE exosite inh: inactive

How did COc1cccc(-c2ccc([C@H]3[C@@H](CO)N4CCCCN(C(=O)NC(C)C)C[C@H]34)cc2)c1 do in these assays?
IDE exosite inh: -8.13

Results for O=C(Nc1ccccc1F)N1CC(=O)N2[C@H](CO)[C@H](c3ccc(C#Cc4ccc(F)cc4)cc3)[C@@H]2C1 ?
IDE exosite inh: inactive

How did O=C(c1ccccn1)N1CC(=O)N2[C@@H](CO)[C@@H](c3ccc(C#Cc4ccccc4)cc3)[C@@H]2C1 do in these assays?
IDE exosite inh: -20

Results for COC(=O)c1ccc(CN2CC(=O)N3[C@@H](CO)[C@H](c4ccc(-c5cccnc5)cc4)[C@@H]3C2)cc1 ?
IDE exosite inh: inactive

What do the screens show for `C[C@H]1CN([C@@H](C)CO)C(=O)CCCn2cc(nn2)CO[C@H]1CN(C)C(=O)Nc1ccc2c(c1)OCO2`?
IDE exosite inh: inactive

Results for O=C(Nc1cccc(F)c1)N1CCCCN2[C@H](CO)[C@@H](c3ccc(-c4ccccc4F)cc3)[C@H]2C1 ?
IDE exosite inh: inactive

How did CC(=O)N1[C@H](CO)[C@H](c2ccccc2)[C@@H]1CN(C(=O)c1ccc(F)cc1)C(C)C do in these assays?
IDE exosite inh: inactive

Results for CC(C)C#Cc1ccc([C@H]2[C@@H](CO)N3C(=O)CN(C(=O)Cc4cccnc4)C[C@@H]23)cc1 ?
IDE exosite inh: inactive

Results for N#C[C@H]1[C@H](c2ccc(-c3ccccc3)cc2)[C@H](CO)N1C(=O)Cc1ccccc1 ?
IDE exosite inh: inactive

What do the screens show for `Cc1ccc(CN2CC(=O)N3[C@@H](CO)[C@H](c4ccc(-c5cccnc5)cc4)[C@@H]3C2)cc1`?
IDE exosite inh: -3.1

What do the screens show for `CC(C)NC(=O)N1CCCCN2[C@H](C1)[C@@H](c1ccc(C#Cc3ccccc3)cc1)[C@@H]2CO`?
IDE exosite inh: -3.7

Results for CN(C)C(=O)C[C@H]1C[C@H]2c3cc(NC(=O)c4cccnc4)ccc3O[C@H]2[C@H](CO)O1 ?
IDE exosite inh: inactive

Results for Cc1ccccc1-c1ccc(C2[C@@H]3CN(C(=O)Nc4ccc(F)cc4)C[C@H]2N3)cc1 (some centres undefined) ?
IDE exosite inh: -10.7

How did COc1cccc(S(=O)(=O)N2[C@@H]3CNC[C@H]2C3c2ccc(-c3cccc(C)c3)cc2)c1 (some centres undefined) do in these assays?
IDE exosite inh: inactive

How did Cc1noc(C)c1S(=O)(=O)N(C)C[C@H]1OCCCC[C@H](C)Oc2ccc(NC(=O)CCC(F)(F)F)cc2C(=O)N([C@H](C)CO)C[C@@H]1C do in these assays?
IDE exosite inh: inactive

Results for COc1ccc(S(=O)(=O)N2C[C@H](O)COC[C@@H]3O[C@H](CC(=O)N[C@@H]4CCN(Cc5ccccc5)C4)CC[C@H]32)cc1 ?
IDE exosite inh: inactive
